For test [1], the target named is Lysosomal acid glucosylceramidase (Homo sapiens) (UniProt P04062). The test is described as follows: Glucocerebrosidase-p2 (AID 348; in the data active means potency below about 10 µM; further: potency means the concentration at half of the fitted maximal effect). As to conditions: purified GBA, blue fluorogenic substrate, 40 min. The method in brief: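 Compounds titrated from 0.6 nM upwards against 0.2 nM enzyme in pH 5.9 citric acid/KH2PO4, taurocholate, tween-20; blue fluorogenic substrate 80 uM, 40 min room temperature, stopped and read Ex 365/Em 440 for AC50.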

Test [2] in a line: AP1 Signaling Pathway (AID 357; active means well fitted curve in either direction with a large enough effect, not every such curve was filed as active; further: on the % scale 0 is the no-effect control and ±100 the full control effect). As to conditions: ME-180 AP-1-bla reporter, EGF-induced, beta-lactamase ratio, 5 h; at 7.69 µM (top of the series) unless noted. An outline of the steps: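 ME-180 cells with beta-lactamase reporter under AP-1 response element, stimulated with EC50 EGF; compounds tested in titration series, 5 h at 37 °C. CCF4 substrate added 2.5 h at room temperature; 460/530 nm emission ratio gave %activity and AC50.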

Test [3] has as its target Cytochrome P450 1A2 (Homo sapiens) (UniProt P05177). The test is described as follows: p450-cyp1a2 (AID 410; calls by dose curve; further: potency means the concentration at half of the fitted maximal effect). As to conditions: recombinant CYP1A2, luciferin-ME demethylation, luminescence; series mostly up to 57 µM. The method in brief:
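20nM CYP1A2 with 100uM Luciferin-ME (at Km) in 100mM KPO4; compound preincubated 10 min, NADPH regeneration added, 60 min at room temperature. Luciferin quantified by luminescence after detection reagent; normalized to 57 uM furafylline.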

Test [4] can be described thus: NFAT Signaling Pathway (AID 444; active means well fitted curve in either direction with a large enough effect, not every such curve was filed as active;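 further: carbachol stimulus at about its EC50 of 1 µM final; on the % scale 0 is the no-effect control and ±100 the full control effect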). As to conditions: Jurkat NFAT-bla M1, carbachol, beta-lactamase ratio, 5 h; at 7.69 µM (top of the series) unless noted. An outline of the steps:
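Jurkat cells with NFAT-driven β-lactamase reporter and co-expressed M1 receptor, stimulated with carbachol (final 1 uM, ~EC50), compound titration, 5 h at 37 °C. CCF4 loaded 1 h at RT; 460/530 nm ratio gave %activity and AC50.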

Test [5] can be described thus: Stat Signaling Pathway (AID 446; active means well fitted curve in either direction with a large enough effect, not every such curve was filed as active;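 further: ME-180 cervical cancer cells given 40 pM IL-6 alongside compound; SIE-controlled beta-lactamase reporter measured as 460/530 nm FRET emission ratio; on the % scale 0 is the no-effect control and ±100 the full control effect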). As to conditions: ME-180 (cervical carcinoma) SIE beta-lactamase reporter, IL-6 stimulated, 5 h; at 7.69 µM (top of the series) unless noted. An outline of the steps: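 IL-6/STAT signaling read in ME-180 cells via an SIE beta-lactamase reporter. Stimulus was 40 pM IL-6 (its AC50) for 5 hrs, so both activation and inhibition register.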
The target of test [6] is Glucocorticoid receptor (Homo sapiens) (UniProt P04150). The test is described as follows: GR-GFP Redistribution (AID 450;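 active means compounds whose dose series gives a full or clear partial fitted curve of increased nuclear translocation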; further: potency means the concentration at half of the fitted maximal effect). As to conditions: U2OS GR-GFP nuclear translocation, laser cytometry, 2 h.
Test [7] shares this target. The test is described as follows: GR-EFC Redistribution (AID 451; calls by dose curve; further: potency means the concentration at half of the fitted maximal effect). As to conditions: CHO-K1 GR-EFC translocation, beta-gal luminescence, 2 h. The method in brief: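 CHO-K1 cells expressing nuclear EA and GR-ED fragments of b-gal; compounds titrated up to 46 uM final, 2 h at 37 C. GR nuclear translocation read as complemented b-gal luminescence after 1 h RT detection.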

The target of test [8] is Mitogen-activated protein kinase 10 (Mus musculus) (UniProt Q61831). The test is described as follows: JNK3 AlphaScreen Assay (AID 530; active means well fitted curve in either direction with a large enough effect, not every such curve was filed as active;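 further: kinase came from lysate of stimulated human HepG2 cells; signal reports phosphorylation of biotinylated GST-cJun 1-79 at Ser73 with 10 µM ATP; on the % scale 0 is the no-effect control and ±100 the full control effect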). As to conditions: JNK3 lysate, c-Jun phosphorylation; series mostly up to 57.1 µM. An outline of the steps:
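Pre-activated (IL-1β/TNFα) JNK3 in HepG2 lysates phosphorylates biotin-GST-cJun(1-79), 10 uM ATP; anti-phospho-cJun(Ser73) AlphaScreen read at room temperature, pH 7.6 Tris buffer. Compounds pre-incubated 15 min as titrations.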

For test [9], the target named is Cytochrome P450 3A4 (Homo sapiens) (UniProt P08684). The test is described as follows: qHTS Assay for Inhibitors and Substrates of Cytochrome P450 3A4 (AID 884). Further: potency means the concentration at half of the fitted maximal effect; nearly all actives have a fitted effect of over 50% in size. As to conditions: recombinant CYP3A4, Luciferin-PPXE luminescence; series mostly up to 57.1 µM. An outline of the steps:
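20 nM human CYP3A4 with 25 uM Luciferin-PPXE (at KM) in 200 mM KPO4, preincubated 10 min with compound; NADPH regeneration started a 60 min RT reaction. Luciferin detected by luminescence, normalized to 57 uM ketoconazole as full inhibition.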
A general note: qHTS replaces the single test concentration by a dilution series.

The target is the same in test [10]. The test is described as follows: qHTS Assay for Activators of Cytochrome P450 3A4 (AID 885). Further: nearly all actives have a fitted effect of over 65% in size. As to conditions: recombinant CYP3A4, Luciferin-PPXE luminescence, 60 min; series mostly up to 57.1 µM. The method in brief:
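Quantitative HTS format: compounds preincubated with 20nM human CYP3A4 and Luciferin-PPXE substrate at KM, reaction started by NADPH regeneration, stopped after 60 min, luciferase luminescence read 20 min later.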

For test [11], the target named is Cytochrome P450 2C19 (Homo sapiens) (UniProt P33261). The test can be described thus: qHTS Assay for Inhibitors and Substrates of Cytochrome P450 2C19 (AID 899). Further: potency means the concentration at half of the fitted maximal effect; nearly all actives have a fitted effect of over 60% in size. As to conditions: recombinant CYP2C19, luciferin-H EGE luminescence; series mostly up to 57.1 µM. The method in brief:
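5 nM human CYP2C19 with 10uM Luciferin-H EGE (at KM) in 50mM KPO4, compound preincubated 10 min at 37C, then NADPH regeneration for 60 min at 37C. Luciferin read by luminescence after detection reagent; normalized to 57uM ketoconazole as full inhibition.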

Test [12] deals with Dual specificity protein kinase CLK4 (Homo sapiens) (UniProt Q9HAZ1). The test is described as follows: qHTS Assay for Inhibitors of CDC-like Kinase 4 (ADP-FP Assay) (AID 1795). Further: nearly all actives have a fitted effect of over 60% in size. Further: potency means the concentration at half of the fitted maximal effect. As to conditions: Transcreener ADP fluorescence polarization; series mostly up to 50 µM. An outline of the steps:
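Inhibition of ADP formation by 6.25 nM Clk4 is measured using 1 uM ATP and 100 uM RS repeat peptide over one hour. Produced ADP displaces a fluorescent tracer from antibody, lowering polarization.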

The target of test [13] is Ubiquitin carboxyl-terminal hydrolase 1 (Homo sapiens) (UniProt O94782). The test is described as follows: Inhibitors of USP1/UAF1: Pilot qHTS (AID 504865). Further: nearly all actives have a fitted effect of over 35% in size. Further: potency means the concentration at half of the fitted maximal effect. As to conditions: purified USP1/UAF1, Ub-rhodamine cleavage fluorescence; series mostly up to 54.9 µM. The method in brief:
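Kinetic fluorescence assay: 1nM USP1/UAF1, 15 min compound preincubation, then 150nM Ub-Rho; 480/540 nm.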

Test [14] in a line: Primary qHTS for small molecule stabilizers of the endoplasmic reticulum resident proteome: Secreted ER Calcium Modulated Protein (SERCaMP) assay (AID 1508630). Further: on the % scale 0 is the no-effect control and ±100 the full control effect. As to conditions: SH-SY5Y GLuc-SERCaMP (Gaussia luciferase released on ER calcium loss) secretion, thapsigargin, luminescence; series mostly up to 38.4 µM. The method in brief:
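GLuc-SERCaMP-expressing SH-SY5Y cells, pretreated 16 h with compound, are challenged with thapsigargin to empty ER calcium stores; after 4 h, coelenterazine is added directly to the medium and luminescence is imaged.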

Test [15] addresses 3',5'-cyclic-AMP phosphodiesterase 4B (Homo sapiens) (UniProt Q07343). The test is described as follows: qHTS Assay for Inhibitors of PDE-IV (AID 607; active means well fitted activation curve with a large enough effect in the main read-out, with a control signal flat, not every such curve was filed as active; further: % of control where 0% means no effect). As to conditions: HEK293 ACTOne CNG channel cells, membrane potential fluorescence; series mostly up to 22.9 µM. The method in brief:
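Live HEK293 cells with a modified cyclic nucleotide-gated (CNG) channel report intracellular cAMP via membrane-potential dye fluorescence (ex 535/em 590 nm). Endogenous PDE-IV was targeted. Compounds were tested at up to 22.9 uM final; RO 20-1724 100 uM served as control.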

Values without a mark were called inactive. Results filed as inconclusive are left out. Active and inactive are the calls of the source. Unless noted, the call rests on the fitted dose curve; in most records, active means well fitted curve in the direction sought with a large enough effect; inconclusive means small, poorly fitted or top-dose-only effect, or another doubt; inactive means no such curve, though single readings can be large; an effect the other way counts as inactive or inconclusive.

Chain of Glucocorticoid receptor (Homo sapiens) (P04150 whole entry, looked up, the tested form may be a part): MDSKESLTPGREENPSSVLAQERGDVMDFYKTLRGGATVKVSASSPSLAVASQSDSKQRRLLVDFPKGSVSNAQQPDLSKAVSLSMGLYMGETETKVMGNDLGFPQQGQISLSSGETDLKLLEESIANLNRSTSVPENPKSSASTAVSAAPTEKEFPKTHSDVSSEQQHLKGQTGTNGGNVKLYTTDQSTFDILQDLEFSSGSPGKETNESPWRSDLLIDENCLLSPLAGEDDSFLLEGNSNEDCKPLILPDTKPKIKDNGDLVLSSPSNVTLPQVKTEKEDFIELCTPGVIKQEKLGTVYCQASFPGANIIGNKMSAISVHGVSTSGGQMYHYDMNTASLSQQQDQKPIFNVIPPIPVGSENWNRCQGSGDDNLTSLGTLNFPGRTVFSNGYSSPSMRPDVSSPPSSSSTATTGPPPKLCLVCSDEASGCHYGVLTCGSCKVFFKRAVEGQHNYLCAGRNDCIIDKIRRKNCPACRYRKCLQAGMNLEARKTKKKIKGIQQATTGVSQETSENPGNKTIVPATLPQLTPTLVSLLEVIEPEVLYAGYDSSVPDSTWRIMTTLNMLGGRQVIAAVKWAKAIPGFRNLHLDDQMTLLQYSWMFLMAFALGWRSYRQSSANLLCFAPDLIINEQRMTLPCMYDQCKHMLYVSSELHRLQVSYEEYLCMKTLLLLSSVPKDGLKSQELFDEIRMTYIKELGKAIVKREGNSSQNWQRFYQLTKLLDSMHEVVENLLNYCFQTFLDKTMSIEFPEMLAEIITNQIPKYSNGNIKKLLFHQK
Chain of Dual specificity protein kinase CLK4 (Homo sapiens) (Q9HAZ1 whole entry, looked up): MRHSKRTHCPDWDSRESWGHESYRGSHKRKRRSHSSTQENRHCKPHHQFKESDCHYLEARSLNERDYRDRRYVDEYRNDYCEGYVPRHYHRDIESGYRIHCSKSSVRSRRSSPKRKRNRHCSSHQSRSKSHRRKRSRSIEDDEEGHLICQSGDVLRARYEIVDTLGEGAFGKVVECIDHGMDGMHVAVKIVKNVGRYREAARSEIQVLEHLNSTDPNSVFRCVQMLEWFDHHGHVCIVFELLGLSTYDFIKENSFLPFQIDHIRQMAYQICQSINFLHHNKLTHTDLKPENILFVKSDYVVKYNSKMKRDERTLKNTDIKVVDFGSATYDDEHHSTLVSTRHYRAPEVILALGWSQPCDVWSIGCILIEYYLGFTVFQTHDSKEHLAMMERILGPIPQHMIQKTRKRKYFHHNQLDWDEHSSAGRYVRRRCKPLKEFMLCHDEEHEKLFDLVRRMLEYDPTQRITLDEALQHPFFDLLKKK
Chain of Ubiquitin carboxyl-terminal hydrolase 1 (Homo sapiens) (O94782 whole entry, looked up): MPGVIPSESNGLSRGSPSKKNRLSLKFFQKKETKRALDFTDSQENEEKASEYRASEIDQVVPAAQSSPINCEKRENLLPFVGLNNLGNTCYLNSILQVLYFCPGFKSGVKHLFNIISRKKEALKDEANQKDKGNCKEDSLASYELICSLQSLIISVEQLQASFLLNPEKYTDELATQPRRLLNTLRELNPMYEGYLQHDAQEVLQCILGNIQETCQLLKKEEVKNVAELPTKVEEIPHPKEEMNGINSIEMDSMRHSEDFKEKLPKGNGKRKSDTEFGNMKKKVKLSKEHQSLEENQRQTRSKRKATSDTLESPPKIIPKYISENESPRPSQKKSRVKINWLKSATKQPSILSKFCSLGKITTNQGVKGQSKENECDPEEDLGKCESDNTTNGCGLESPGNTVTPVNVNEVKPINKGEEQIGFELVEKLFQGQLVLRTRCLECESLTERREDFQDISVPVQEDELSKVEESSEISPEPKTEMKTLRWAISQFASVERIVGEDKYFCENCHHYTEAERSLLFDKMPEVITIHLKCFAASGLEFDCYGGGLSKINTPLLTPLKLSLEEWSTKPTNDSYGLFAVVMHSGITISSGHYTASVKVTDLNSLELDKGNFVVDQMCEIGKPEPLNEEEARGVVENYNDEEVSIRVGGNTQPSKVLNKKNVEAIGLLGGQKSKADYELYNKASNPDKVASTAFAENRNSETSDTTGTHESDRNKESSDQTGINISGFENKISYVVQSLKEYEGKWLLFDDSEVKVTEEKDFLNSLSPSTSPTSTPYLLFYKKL
Chain of Lysosomal acid glucosylceramidase (Homo sapiens) (P04062 whole entry, looked up): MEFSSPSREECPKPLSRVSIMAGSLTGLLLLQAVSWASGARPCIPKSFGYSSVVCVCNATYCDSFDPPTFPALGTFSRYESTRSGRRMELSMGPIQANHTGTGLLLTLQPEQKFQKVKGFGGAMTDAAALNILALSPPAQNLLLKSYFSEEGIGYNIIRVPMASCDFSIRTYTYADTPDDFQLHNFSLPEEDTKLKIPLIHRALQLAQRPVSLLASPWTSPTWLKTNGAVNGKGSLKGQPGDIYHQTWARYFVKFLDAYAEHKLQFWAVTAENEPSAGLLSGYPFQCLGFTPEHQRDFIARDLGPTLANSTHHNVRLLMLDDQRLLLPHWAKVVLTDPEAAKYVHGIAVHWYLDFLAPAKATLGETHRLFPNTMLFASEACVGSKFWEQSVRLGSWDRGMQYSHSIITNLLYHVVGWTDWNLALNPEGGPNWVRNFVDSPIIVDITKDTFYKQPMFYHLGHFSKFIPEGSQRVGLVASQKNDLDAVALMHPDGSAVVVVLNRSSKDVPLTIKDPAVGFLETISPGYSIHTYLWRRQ
Chain of Cytochrome P450 3A4 (Homo sapiens) (P08684 whole entry, looked up): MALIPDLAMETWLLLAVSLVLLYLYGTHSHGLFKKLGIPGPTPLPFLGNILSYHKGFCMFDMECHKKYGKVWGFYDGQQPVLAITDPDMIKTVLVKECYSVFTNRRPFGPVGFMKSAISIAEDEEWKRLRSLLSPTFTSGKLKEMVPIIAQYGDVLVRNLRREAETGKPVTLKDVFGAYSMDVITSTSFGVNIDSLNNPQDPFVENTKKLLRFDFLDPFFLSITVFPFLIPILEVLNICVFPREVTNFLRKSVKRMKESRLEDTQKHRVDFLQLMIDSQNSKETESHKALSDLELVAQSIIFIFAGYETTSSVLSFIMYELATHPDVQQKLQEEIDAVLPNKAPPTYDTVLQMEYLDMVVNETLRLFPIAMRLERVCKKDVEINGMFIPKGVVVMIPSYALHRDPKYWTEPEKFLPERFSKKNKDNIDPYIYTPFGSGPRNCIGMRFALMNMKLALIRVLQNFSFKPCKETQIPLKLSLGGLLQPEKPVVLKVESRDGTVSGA
Chain of 3',5'-cyclic-AMP phosphodiesterase 4B (Homo sapiens) (Q07343 whole entry, looked up): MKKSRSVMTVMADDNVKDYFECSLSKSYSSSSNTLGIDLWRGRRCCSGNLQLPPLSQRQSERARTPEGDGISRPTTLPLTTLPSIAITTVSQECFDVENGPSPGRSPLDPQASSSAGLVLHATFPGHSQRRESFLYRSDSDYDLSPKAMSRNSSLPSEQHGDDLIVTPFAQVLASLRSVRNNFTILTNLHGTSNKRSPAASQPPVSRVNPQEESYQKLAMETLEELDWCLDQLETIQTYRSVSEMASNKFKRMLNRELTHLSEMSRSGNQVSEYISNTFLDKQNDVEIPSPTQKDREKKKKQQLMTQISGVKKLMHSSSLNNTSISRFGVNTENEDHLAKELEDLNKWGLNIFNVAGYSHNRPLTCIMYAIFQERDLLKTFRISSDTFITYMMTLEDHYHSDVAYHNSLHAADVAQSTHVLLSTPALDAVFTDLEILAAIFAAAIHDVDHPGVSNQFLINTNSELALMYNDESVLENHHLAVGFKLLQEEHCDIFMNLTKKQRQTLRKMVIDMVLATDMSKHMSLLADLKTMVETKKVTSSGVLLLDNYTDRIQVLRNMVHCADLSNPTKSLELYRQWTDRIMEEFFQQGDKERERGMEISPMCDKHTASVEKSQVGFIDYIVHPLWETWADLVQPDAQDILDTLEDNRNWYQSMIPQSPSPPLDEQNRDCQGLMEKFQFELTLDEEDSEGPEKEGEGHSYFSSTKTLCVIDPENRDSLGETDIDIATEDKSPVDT
Chain of Cytochrome P450 1A2 (Homo sapiens) (P05177 whole entry, looked up): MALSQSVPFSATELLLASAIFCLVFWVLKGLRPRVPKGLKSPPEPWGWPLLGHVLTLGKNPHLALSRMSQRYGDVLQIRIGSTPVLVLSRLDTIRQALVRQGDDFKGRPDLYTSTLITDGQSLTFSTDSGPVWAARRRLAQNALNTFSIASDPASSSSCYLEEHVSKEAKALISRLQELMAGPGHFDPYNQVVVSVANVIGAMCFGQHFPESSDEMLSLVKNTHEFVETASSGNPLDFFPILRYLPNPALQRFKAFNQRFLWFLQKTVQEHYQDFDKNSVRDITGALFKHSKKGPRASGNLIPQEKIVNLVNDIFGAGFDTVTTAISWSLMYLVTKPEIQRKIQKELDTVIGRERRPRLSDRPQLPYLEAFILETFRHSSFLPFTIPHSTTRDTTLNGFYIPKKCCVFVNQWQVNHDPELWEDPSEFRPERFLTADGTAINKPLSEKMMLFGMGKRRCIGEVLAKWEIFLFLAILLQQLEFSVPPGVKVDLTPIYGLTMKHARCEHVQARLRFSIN
Chain of Cytochrome P450 2C19 (Homo sapiens) (P33261 whole entry, looked up): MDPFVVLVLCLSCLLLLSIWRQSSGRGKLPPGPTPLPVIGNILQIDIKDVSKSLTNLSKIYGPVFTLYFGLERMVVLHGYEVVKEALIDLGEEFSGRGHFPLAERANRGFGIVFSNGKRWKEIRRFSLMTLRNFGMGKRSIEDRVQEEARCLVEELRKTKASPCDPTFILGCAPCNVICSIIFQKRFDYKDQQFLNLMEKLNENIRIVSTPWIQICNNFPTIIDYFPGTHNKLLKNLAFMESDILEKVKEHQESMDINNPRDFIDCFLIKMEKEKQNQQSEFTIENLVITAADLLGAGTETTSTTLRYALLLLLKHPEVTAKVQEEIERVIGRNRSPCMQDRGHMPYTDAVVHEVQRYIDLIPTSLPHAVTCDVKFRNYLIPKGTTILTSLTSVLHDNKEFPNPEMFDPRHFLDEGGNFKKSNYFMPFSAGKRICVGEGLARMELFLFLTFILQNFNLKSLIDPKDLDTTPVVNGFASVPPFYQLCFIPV

For the compound `COc1ccccc1-c1cncnc1NCc1cccs1`, the Potency in test [1] is more than 11.4 µM; in test [3], 3.16 µM (active); in test [6] it was more than 46 µM; in test [7], more than 46 µM; in test [9], 0.398 µM (active); in [11], 2 µM (active). For the same compound, the activity change, negative = inhibition in test [2] was 0.247%; in test [4], -3.21%. Further, the activity, negative = inhibition in test [5] is -6.68%. Further, the Potency entry in [8], in test [10], in test [12] and in test [13] was “inactive” in each case. Also, the result in test [14] was inactive.

`c1ccc(Nc2ncncc2-c2ccoc2)cc1`: the Potency in test [1] is more than 11.4 µM; in test [3] it was 1 µM (active); in [7], more than 46 µM; in test [9] it was 2 µM (active); in test [12], 5.62 µM (active). The activity change, negative = inhibition in test [2] is -25%; in [4], 0.789%. In addition, in test [5], the activity, negative = inhibition was 5.02%. Also, the Potency result in [8] and in test [10] was “inactive” in each case. The result in test [14] was inactive.

With `COc1ccccc1-c1nc(N(C)Cc2ccco2)c2ccccc2n1`, the Potency in [1] is more than 11.4 µM; in [3] it was 0.501 µM (active); in test [6], more than 46 µM; in test [7], more than 46 µM; in test [9] it was 7.94 µM (active). Further, the activity change, negative = inhibition in test [2] was 27.9%; in test [4], -21.3%. Besides, in test [5], the activity, negative = inhibition was 8.04%. The Potency result in test [8], in test [10] and in test [12] was “inactive” throughout. Besides, the result in test [14] was inactive.

Turning to `COc1ccc(CNc2ncncc2-c2ccoc2)c(OC)c1`, the Potency was more than 11.4 µM in test [1], more than 46 µM in test [6], more than 46 µM in [7] and 14.1 µM (active) in test [12]. Further, the activity change, negative = inhibition in test [2] is -9.49%; in test [4], 5.94%. For the same compound, in test [5], the activity, negative = inhibition is -9.38%. For the same compound, the Potency entry in test [8], in [15] and in test [13] was “inactive” in each case. Besides, in test [14], the outcome was inactive.

Turning to `COc1ccc(CNc2ccnc(-c3cccnc3)n2)c(OC)c1`, the Potency in test [1] was more than 11.4 µM; in test [3], 0.316 µM (active); in test [6], more than 46 µM; in test [7], more than 46 µM; in [9], 0.631 µM (active); in test [11], 2 µM (active). Further, the results for the activity change, negative = inhibition in test [2] and in [4] were -5.2% and -0.132%, respectively. Also, the activity, negative = inhibition in [5] was -2.65%. For the same compound, the Potency result in [15], in test [10], in test [12] and in test [13] was “inactive” each time. For the same compound, in [14], the result was inactive.

Regarding `CCNc1ncc2nc(-c3cccs3)c(=O)n(-c3ccccc3)c2n1`, the Potency in test [1] is more than 11.4 µM; in test [3], 1.58 µM (active); in test [6] it was more than 9.22 µM; in test [7], more than 46 µM. The results for the activity change, negative = inhibition in test [2] and in [4] were -0.879% and -3.13%, respectively. Further, the Potency result in test [8], in test [12] and in test [13] was “inactive” in each case. The result in test [14] was inactive.

As for `Cc1cnc(CNc2cc(-c3c(C)noc3C)ncn2)cn1`, the Potency in test [1] is more than 11.4 µM; in test [6] it was more than 46 µM; in [7] it was more than 46 µM. Further, the activity change, negative = inhibition in [2] was 23.4%; in test [4] it was 7.12%. The activity, negative = inhibition in [5] is 12.1%. Also, the Potency entry in test [8], in test [15], in test [12] and in test [13] was “inactive” throughout. Also, in test [14], the result was inactive.

As to `Cc1noc(C)c1-c1nc(NCc2ccccc2)c2ccccc2n1`, the Potency was more than 11.4 µM in test [1], more than 46 µM in [6], more than 46 µM in test [7] and 6.31 µM (active) in test [13]. The activity change, negative = inhibition in test [2] was -3.06%. For the same compound, the activity, negative = inhibition in [5] is -4.57%. The Potency result in test [8] and in [12] was “inactive” each time. In test [14], the outcome was inactive.
